According to PubChem BioAssay (NCI):
About 79,000 compounds went through this panel and 15% of them were active in at least one assay; those are over-represented in the sample as a whole. Unmarked numbers belong to inactive results. Activity calls are given as the source filed them. Cut-off read from the data, not from the text of the source: active = growth inhibition above about 70%; inactive = the rest.

Columns and labels:
[1] = NCI Yeast Anticancer Drug Screen. Data for the rad50 strain (AID 155);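 note: 0% = growth of vehicle-only cultures of the same strain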; details: S. cerevisiae rad50 strain growth inhibition, active compounds read high
How it was run: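 Inhibition values express reduced yeast growth in compound-treated cultures relative to vehicle-treated controls.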

[2] = NCI Yeast Anticancer Drug Screen. Data for the mec2-1 strain (AID 157); details: S. cerevisiae mec2-1 strain, active compounds read high
How it was run: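 Test agents were screened against the mec2-1 yeast strain, with defined DNA repair or cell cycle alteration. Growth was scored as inhibition against vehicle-only controls.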

[3] = NCI Yeast Anticancer Drug Screen. Data for the sgs1 mgt1 strain (AID 161);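 note: 0% = growth of cultures given vehicle only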; details: S. cerevisiae sgs1 mgt1 strain, active compounds read high
How it was run: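 Read-out: growth inhibition vs vehicle controls. Cells: mutant yeast strain deficient in DNA damage repair.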

[4] = NCI Yeast Anticancer Drug Screen. Data for the cln2 rad14 strain (AID 165);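 note: 0% = growth equal to vehicle treated cultures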; details: S. cerevisiae cln2 rad14 strain, active compounds read high
How it was run: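 Growth of compound-exposed yeast (cln2 rad14 genotype) measured and expressed as inhibition relative to vehicle.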

[5] = NCI Yeast Anticancer Drug Screen. Data for the bub3 strain (AID 167); details: S. cerevisiae bub3 mutant strain, active compounds read high
How it was run: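 Steps: expose the mutant yeast strain to compound; grow alongside vehicle-treated cultures; measure growth; express inhibition against the vehicle cultures.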

[6] = NCI Yeast Anticancer Drug Screen. Data for the mlh1 rad18 strain (AID 175); details: S. cerevisiae mlh1 rad18 strain growth inhibition, active compounds read high
How it was run: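 In this whole-cell yeast screen, a strain with altered DNA damage repair is challenged with compound, and its growth is measured against matched vehicle-treated controls.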

[7] = at 5.0 µM (retest, dose inferred, filed as 0.5)
[8] = at 50.0 µM (retest, dose inferred, filed as 5.0)

Compound | growth inhibition [1, 7] | growth inhibition [1, 8] | growth inhibition ([1]; at 50.0 µM) | growth inhibition [2, 7] | growth inhibition [2, 8] | growth inhibition ([2]; at 50.0 µM) | growth inhibition [3, 7] | growth inhibition [3, 8] | growth inhibition [4, 7] | growth inhibition [4, 8] | growth inhibition [5, 7] | growth inhibition [5, 8] | growth inhibition [6, 7] | growth inhibition [6, 8] | growth inhibition ([6]; at 50.0 µM) | growth inhibition ([3]; at 50.0 µM) | growth inhibition ([4]; at 50.0 µM) | growth inhibition ([5]; at 50.0 µM)
Cc1ccc(Nc2n[nH]c(=S)s2)cc1F | 37% | 90% (active) | 85.8% (active) | 46% | 93% (active) | 78.2% (active) | 8% | 79% (active) | 49% | 80% (active) | 28% | 80% (active) | 27% | 84% (active) | 77.2% (active) | – | – | –
O=C1C=CC(=O)N1c1ccccc1 | 95% (active) | 98% (active) | 99.3% (active) | 99% (active) | 99% (active) | 99.7% (active) | 94% (active) | 99% (active) | 94% (active) | 99% (active) | – | – | 90% (active) | 99% (active) | 99.2% (active) | 99.4% (active) | 99% (active) | –
Nc1nc2ncc(CNc3ccc(C(=O)NC(CCC(=O)NC(CCC(=O)NC(CCC(=O)NC(CCC(=O)NC(CCC(=O)O)C(=O)O)C(=O)O)C(=O)O)C(=O)O)C(=O)O)cc3)nc2c(=O)[nH]1 (stereo not given) | -19% | -9% | 25.2% | 0% | -6% | 18.3% | 0% | -12% | 12% | 1% | – | – | 10% | 20% | 8.35% | 24.6% | 47% | –
O=C1C=CC(=O)N1c1cc(Cl)c(Cl)cc1Cl | 32% | 86% (active) | 91.6% (active) | 51% | 98% (active) | 27.1% | 101% (active) | 100% (active) | 89% (active) | 100% (active) | 101% (active) | 100% (active) | 32% | 99% (active) | 91.5% (active) | – | – | –
O=C(c1ccccc1)C(Br)C(Br)c1ccccc1 (stereo not given) | 31% | 96% (active) | 97.7% (active) | 27% | 98% (active) | 98.8% (active) | 38% | 97% (active) | 18% | 84% (active) | – | – | 43% | 95% (active) | 97.2% (active) | 43.2% | 39.8% | –
CC1(C)CCCC2=C1C(=O)N(SC(Cl)(Cl)Cl)C2=O | 98% (active) | 99% (active) | 90.3% (active) | 99% (active) | 99% (active) | 93.1% (active) | 100% (active) | 99% (active) | 99% (active) | 99% (active) | – | – | 98% (active) | 99% (active) | 90.1% (active) | 90.5% (active) | 91.3% (active) | –
CC/C(=C(/CC)c1ccc(O)cc1)c1ccc(O)cc1 | 16% | 99% (active) | 99% (active) | 6% | 99% (active) | 98.8% (active) | 5% | 100% (active) | 39% | 99% (active) | 22% | 63% | 13% | 97% (active) | 99.2% (active) | 99.1% (active) | 98% (active) | 99.5% (active)
O=C1CCC2(C=C(Br)C(=O)C(Br)=C2)O1 | 42% | 87% (active) | 91.8% (active) | 46% | 96% (active) | 93.5% (active) | 92% (active) | 99% (active) | 91% (active) | 99% (active) | 92% (active) | 100% (active) | 31% | 94% (active) | 92.3% (active) | – | – | –
Nc1c(N)c(Cl)c(Cl)c(Cl)c1Cl | 38% | 84% (active) | 87% (active) | 58% | 91% (active) | 91.6% (active) | 20% | 96% (active) | 43% | 97% (active) | 32% | 98% (active) | 33% | 83% (active) | 87.3% (active) | – | – | –
c1ccc(-c2nc(N=C3N=c4ccccc4=N3)[nH]c2-c2ccccn2)nc1 | 59% | 96% (active) | 75.1% (active) | 54% | 97% (active) | 77.8% (active) | 36% | 84% (active) | 49% | 93% (active) | 58% | 80% (active) | 49% | 98% (active) | 75.5% (active) | – | – | –
COc1cc(N(CCC#N)CCC#N)ccc1/C(N=Nc1ccc(C(=O)O)cc1)=N/NC(=O)c1cc(Br)ccc1O | 9% | 26% | 74.8% (active) | 12% | 24% | 62.1% | -13% | 20% | – | – | 14% | 40% | 8% | 21% | 50.3% | 25.7% | – | 59.2%
c1ccc(-c2cc3cc4ccccc4cn3c2)cc1 | 58% | 93% (active) | 83.8% (active) | 43% | 94% (active) | 83.8% (active) | 52% | 97% (active) | 35% | 84% (active) | 53% | 97% (active) | 61% | 95% (active) | 86.7% (active) | 88.8% (active) | 82.8% (active) | 86.3% (active)
C=[CH][Sn]([CH]=C)([O]c1cccc2cccnc12)[O]c1cccc2cccnc12 | 27% | 36% | 87.3% (active) | 25% | 34% | 92.7% (active) | 91% (active) | 98% (active) | – | – | 87% (active) | 98% (active) | 30% | 60% | 87.7% (active) | 82.8% (active) | – | 89.8% (active)
CC1C2c3ccccc3C(c3ccccc32)C1CO (stereo not given) | 11% | 88% (active) | – | 1% | 61% | – | 6% | 77% (active) | 4% | 71% (active) | -4% | 74% (active) | -44% | 80% (active) | – | – | – | –
CN1CSC(=S)N(Cc2ccccc2)C1 | 20% | 78% (active) | 73.6% (active) | -5% | 76% (active) | 87.8% (active) | – | – | 19% | 41% | 25% | 90% (active) | -2% | 89% (active) | 75.3% (active) | – | 21.2% | 88.3% (active)
O=S(=O)(O)c1cnccn1 | 0% | -4% | 91.3% (active) | – | – | – | -4% | -3% | 0% | 3% | 2% | 6% | 1% | -2% | 80.9% (active) | 87.8% (active) | 80.8% (active) | 96.9% (active)
O=C1C=CC2C3C(=O)N(c4ccccc4)C(=O)C3C1N2Cc1ccccc1 (stereo not given) | 18% | 48% | – | 18% | 58% | – | 50% | 70% (active) | 21% | 56% | 24% | 78% (active) | – | – | – | 69.2% | 43.2% | 61.9%
S=c1[nH]c(=S)c2[nH]c(=S)[nH]c2[nH]1 | -1% | 0% | – | 2% | 6% | – | 5% | 11% | -13% | -13% | 6% | 6% | – | – | – | – | – | –
C=CC(=O)OCCOCc1ccccc1 | 4% | 29% | – | -3% | 12% | – | -1% | 27% | -2% | -12% | 1% | 12% | -32% | 18% | – | – | – | –
CCC(=O)c1cc([N+](=O)[O-])c(Br)s1 | 99% (active) | 99% (active) | 99.7% (active) | – | – | – | 100% (active) | 100% (active) | 99% (active) | 99% (active) | 100% (active) | 99% (active) | 99% (active) | 99% (active) | 99.5% (active) | 99.6% (active) | 98.8% (active) | 99.5% (active)
CCCCCCN(CCCCCC)CCCNc1nccc2ccccc12 | 4% | 62% | 78.5% (active) | -4% | 14% | 36.5% | – | – | -4% | 13% | 5% | 72% (active) | 10% | 64% | 77% (active) | – | 56.5% | 84% (active)
CN(C)c1ccc(/C=C/c2cc[n+](C)c(/C=C/c3ccc(N(C)C)cc3)c2)cc1 | 98% (active) | 96% (active) | 91% (active) | – | – | – | 98% (active) | 93% (active) | 99% (active) | 97% (active) | 96% (active) | 95% (active) | 100% (active) | 96% (active) | 91% (active) | 93.2% (active) | 92.8% (active) | 91.8% (active)
Oc1ccc(Cc2ccc(Cl)cc2)c(O)c1 | 3% | 98% (active) | – | -5% | 99% (active) | – | -1% | 99% (active) | 0% | 98% (active) | -2% | 99% (active) | – | – | – | – | – | –
N=C1C(=N)c2ccccc2-c2ccccc21 | 9% | 99% (active) | 88.8% (active) | – | – | – | 17% | 38% | 18% | 87% (active) | 11% | 99% (active) | – | – | – | 91.9% (active) | 91.7% (active) | 89.6% (active)
